The structures appear in SMILES notation. Several values for one entry are separate records, joined by “and”; a condition that tells them apart may be missing. Identical values can stand only once. Inconclusive results are not listed. Activity calls are given as the source filed them. Unless noted, calls come from the whole dose curve; as a rule, active = well fitted curve in the direction sought with a large enough effect; inconclusive = small, poorly fitted or top-dose-only effect, or another doubt; inactive = no such curve, though single readings can be large; an effect the other way counts as inactive or inconclusive.

Test [1] can be described thus: qHTS for Inhibitors of the Functional Ribonucleoprotein Complex (vRNP) of Lymphocytic Choriomeningitis Arenaviruses (LCMV): Viability assay - alamar blue signal for LCMV Primary Screen (AID 1347085; calls by dose curve; tested in HEK293 reporter line; note: nearly all actives have a fitted effect of over 80% in size). The settings on record: alamar blue viability counter-screen, LCMV vRNP screen cells; series mostly up to 57.5 µM.
Test [2] deals with Nucleoprotein (Lymphocytic choriomeningitis virus (strain Armstrong)) (UniProt P09992). The test can be described thus: qHTS for Inhibitors of the Functional Ribonucleoprotein Complex (vRNP) of Lymphocytic Choriomeningitis Arenaviruses (LCMV): LCMV Primary Screen - GLuc reporter signal (AID 1347086; calls by dose curve; note: nearly all actives have a fitted effect of over 70% in size; note: potency is the fitted concentration of half-maximal effect). To be noted: LCMV minigenome vRNP cell assay, Gaussia luciferase reporter; series mostly up to 57.5 µM.

A short description of test [3]: qHTS of pediatric cancer cell lines to identify multiple opportunities for drug repurposing: Primary screen for TC32 cells (AID 1347089). Note: nearly all actives have a fitted effect of over 60% in size. Note: potency is the fitted concentration of half-maximal effect. The settings on record: TC32 Ewing sarcoma viability, CellTiter-Glo luminescence, 48 h; series mostly up to 45.8 µM. In outline: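 qHTS, TC32, 48 h drug treatment, CellTiter-Glo luminescence as a proxy for metabolically active cells; primary top concentration 46 µM (MIPE 11-pt, NPC 8-pt); confirmatory 11-pt.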
Background: qHTS replaces the single test concentration by a dilution series.

Test [4] in a line: qHTS of pediatric cancer cell lines to identify multiple opportunities for drug repurposing: Primary screen for DAOY cells (AID 1347090). Note: nearly all actives have a fitted effect of over 55% in size. Note: potency is the fitted concentration of half-maximal effect. The settings on record: DAOY medulloblastoma viability, CellTiter-Glo luminescence, 48 h; series mostly up to 46 µM. Put shortly:
(§1)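 Viability measured as metabolically active cells via CellTiter-Glo luminescence following 48 hours of compound exposure, 11-point dilutions in confirmatory testing. 500-1,000 cells/well plated 5 hours before dosing; controls were DMSO and 2.3 µM bortezomib.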

A short description of test [5]: qHTS of pediatric cancer cell lines to identify multiple opportunities for drug repurposing: Primary screen for SJ-GBM2 cells (AID 1347091). Note: potency is the fitted concentration of half-maximal effect. To be noted: SJ-GBM2 viability, CellTiter-Glo luminescence, 48 h; series mostly up to 46 µM. Put shortly:
as §1

The nature of test [6]: qHTS of pediatric cancer cell lines to identify multiple opportunities for drug repurposing: Primary screen for NB-EBc1 cells (AID 1347095). Note: potency is the fitted concentration of half-maximal effect. To be noted: NB-EBc1 neuroblastoma viability, CellTiter-Glo luminescence, 48 h; series mostly up to 46 µM. Put shortly: (§2)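 Cells plated at 500-1,000/well in growth medium, compounds added after 5 h. MIPE tested at 11 points (from 0.78 nM), NPC at 8 points (from 0.59 nM). CellTiter-Glo luminescence after 48 h; concentration-response curves from primary screen.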

A short description of test [7]: qHTS of pediatric cancer cell lines to identify multiple opportunities for drug repurposing: Primary screen for A673 cells (AID 1347092). Note: potency is the fitted concentration of half-maximal effect; nearly all actives have a fitted effect of over 45% in size. The settings on record: A673 Ewing sarcoma viability, CellTiter-Glo ATP luminescence, 48 h; series mostly up to 46 µM. Put shortly:
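Luminescence from CellTiter-Glo, taken after 15 min at room temperature, served as the proxy for metabolically active cells following 48 h treatment. Both potency and efficacy were taken from curves fitted to the titration data.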

Test [8] in a line: qHTS of pediatric cancer cell lines to identify multiple opportunities for drug repurposing: Primary screen for SK-N-MC cells (AID 1347093). Note: potency is the fitted concentration of half-maximal effect. To be noted: SK-N-MC viability, CellTiter-Glo luminescence, 48 h; series mostly up to 46 µM. Put shortly:
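Metabolically active cells were quantified by ATP-dependent luminescence (CellTiter-Glo, 15 min at room temperature) following 48 h treatment. Cells had been plated at 500-1,000 per well and settled for 5 h beforehand.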

Test [9] in a line: qHTS of pediatric cancer cell lines to identify multiple opportunities for drug repurposing: Primary screen for BT-37 cells (AID 1347094). Note: potency is the fitted concentration of half-maximal effect. To be noted: BT-37 viability, CellTiter-Glo luminescence, 48 h; series mostly up to 57.3 µM. In outline:
as §2

Nucleoprotein (Lymphocytic choriomeningitis virus (strain Armstrong)), sequence (P09992 whole entry, looked up): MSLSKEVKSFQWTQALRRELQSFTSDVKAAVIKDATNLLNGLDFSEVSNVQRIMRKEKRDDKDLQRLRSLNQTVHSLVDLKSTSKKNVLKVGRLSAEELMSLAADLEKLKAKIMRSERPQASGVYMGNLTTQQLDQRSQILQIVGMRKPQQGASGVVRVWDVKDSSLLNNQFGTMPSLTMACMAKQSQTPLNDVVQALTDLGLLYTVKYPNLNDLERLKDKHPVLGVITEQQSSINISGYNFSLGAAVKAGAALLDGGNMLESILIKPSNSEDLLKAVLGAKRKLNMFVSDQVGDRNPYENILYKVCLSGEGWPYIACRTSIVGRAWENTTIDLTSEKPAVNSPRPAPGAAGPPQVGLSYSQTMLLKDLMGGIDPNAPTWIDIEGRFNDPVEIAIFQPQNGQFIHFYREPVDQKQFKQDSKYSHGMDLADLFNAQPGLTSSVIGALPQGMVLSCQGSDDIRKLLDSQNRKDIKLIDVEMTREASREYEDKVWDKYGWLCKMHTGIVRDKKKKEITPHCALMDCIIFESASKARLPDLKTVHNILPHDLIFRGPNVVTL

As for `O=C1c2cccc3c2[C@H](CCC3)CN1[C@@H]1CN2CCC1CC2`, the Potency result in test [1] and in test [2] was “inactive” throughout.
Take `CCC(=O)C(CC(C)N(C)C)(c1ccccc1)c1ccccc1` (stereo unspecified): the Potency result in test [1], in test [2], in test [3], in test [5] and in test [6] was “inactive” each time. Further, the Potency in test [4] was 34.7 µM (active).
Consider `CC(=O)N(O)CCCCCNC(=O)CCC(=O)N(O)CCCCCNC(=O)CCC(=O)N(O)CCCCCN`, for which the Potency result in test [1] and in test [2] was “inactive” each time.
Consider `CN(Cc1cnc2nc(N)nc(N)c2n1)c1ccc(C(=O)N[C@@H](CCC(=O)O)C(=O)O)cc1`, for which the Potency entry in test [1] and in test [2] was “inactive” in each case.
Regarding `Nc1nc2c(ncn2COC(CO)CO)c(=O)[nH]1`, the Potency result in test [2] was “inactive”.
With `CC(C)c1nc(CN(C)C(=O)N[C@H](C(=O)N[C@@H](Cc2ccccc2)C[C@H](O)[C@H](Cc2ccccc2)NC(=O)OCc2cncs2)C(C)C)cs1`, the Potency result in test [1] and in test [2] was “inactive” each time.
With `NC1[C@H]2CN(c3nc4c(cc3F)c(=O)c(C(=O)O)cn4-c3ccc(F)cc3F)C[C@@H]12` (stereo partly specified), the Potency result in [2] is “inactive”.
Regarding `Fc1ccc(C(OCCN2CCN(CCCc3ccccc3)CC2)c2ccc(F)cc2)cc1`, the Potency in test [2] is 30.6 µM (active); in test [3] it was 13.1 µM (active); in test [4], 23.5 µM (active); in [5] it was 20.9 µM (active) and 16.8 µM (active); in [7], 14.8 µM (active); in test [8], 9.35 µM (active) and 10.6 µM (active). Besides, the Potency in test [9] was 21.7 µM (active) and 24.6 µM (active); in test [6] it was 23.7 µM (active).
Turning to `Cc1ccc(-n2nc(C(C)(C)C)cc2NC(=O)Nc2ccc(OCCN3CCOCC3)c3ccccc23)cc1`, in test [2], the Potency entry is “inactive”.
Turning to `COc1cc(NCc2ccc3nc(N)nc(N)c3c2C)cc(OC)c1OC`, the Potency entry in test [2] is “inactive”.
On the same count and under the same terms, as for `CC1=C(/C=C/C(C)=C/C=C/C(C)=C/C(=O)Nc2ccc(O)cc2)C(C)(C)CCC1`, the figure is 8.91 µM (active).
For `Cn1cc(C2=C(c3cn(C4CCN(Cc5ccccn5)CC4)c4ccccc34)C(=O)NC2=O)c2ccccc21`, the Potency result in test [3] and in [4] was “inactive” throughout. Besides, the Potency in test [7] is 3.72 µM (active).
On to `Nc1ccn([C@@H]2O[C@H](CO)[C@@H](O)C2(F)F)c(=O)n1`, for which the Potency result in test [2] is “inactive”.

Values taken from PubChem BioAssay (NCATS).
